# PubChem BioAssay (EPA / NIEHS)
# Records with an inconclusive call do not appear. The source made the active and inactive calls. The calls were made as follows: active = hit-call score of the fitted dose curve at least 0.9, where 1 is the maximum; inconclusive = response in the unintended direction; inactive = score below 0.9.
# System: not listed separately
# Assay: TOX21_p53_BLA_p3_viability: Viability Assessment in the Tox21 HCT-116 p53 Agonism Beta-lactamase Assay, Phase 3 (AID 2283593);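 also: cells exposed to compound for 16 h before reading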
# In short: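 Cellular ATP was quantified by CellTiter-Glo luminescence, read after 30 min at room temperature. Beforehand, HCT116 cells (4000/well) received compound 5 h post-seeding, 217-fold diluted from DMSO, then incubated 16 h at 37C.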
row,Compound,outcome
1,CCCCCCCCCCCC(C)=O,inactive
2,CCCCCC(=O)OCC,inactive
3,COCC(=O)O,inactive
4,CC(=O)OCCc1ccccc1,inactive
5,CC(Cl)COP(=O)(OCC(C)Cl)OCC(C)Cl (stereo unspecified),inactive
6,COC(=O)c1ccccc1C,inactive
7,NNS(=O)(=O)c1ccc(Oc2ccc(S(=O)(=O)NN)cc2)cc1,inactive
8,CCCCC(CC)COC(=O)/C=C/c1ccc(OC)cc1 (stereo unspecified),inactive
9,CCOC(=O)c1ccc(C)cc1,inactive
10,CCCC(CC)c1ccccc1 (stereo unspecified),inactive
11,Nc1ccc(C(=O)OCCCOC(=O)c2ccc(N)cc2)cc1,inactive
12,CC(C)CC(=O)OCc1ccccc1,inactive
13,CC(C)COC(=O)CC(C(=O)OCC(C)C)S(=O)(=O)O (stereo unspecified),inactive
14,CCOC(=O)c1ccccc1C,inactive
15,CCCCCCOC(=O)CCCCC(=O)OCCCCCC,inactive
16,c1ccc2cnccc2c1,inactive
17,CC1=CCC2CC1C2(C)C (stereo unspecified),inactive
18,C/C=C/C=C/CCCCCCCO,inactive
19,O=C(O)CC(C(=O)O)S(=O)(=O)O (stereo unspecified),inactive
20,CC(C)CCCCCOC(=O)CS,inactive

# Target: Cellular tumor antigen p53 (Homo sapiens) (UniProt P04637)
# Assay: TOX21_p53_BLA_p3_ratio: Tox21 HCT-116 p53 Agonism Beta-lactamase Assay, Ratio, Phase 3 (AID 2283596)
# In short: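 Cells were seeded at 4000/well, rested 5 h at 37C, then dosed with DMSO compound solutions (217-fold dilution) for 16 h. CCF4-AM substrate was loaded for 2 h at room temperature, and the 460/530 nm emission ratio was fitted for gain of signal versus DMSO.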
# Chain of Cellular tumor antigen p53 (Homo sapiens) (P04637 whole entry, looked up): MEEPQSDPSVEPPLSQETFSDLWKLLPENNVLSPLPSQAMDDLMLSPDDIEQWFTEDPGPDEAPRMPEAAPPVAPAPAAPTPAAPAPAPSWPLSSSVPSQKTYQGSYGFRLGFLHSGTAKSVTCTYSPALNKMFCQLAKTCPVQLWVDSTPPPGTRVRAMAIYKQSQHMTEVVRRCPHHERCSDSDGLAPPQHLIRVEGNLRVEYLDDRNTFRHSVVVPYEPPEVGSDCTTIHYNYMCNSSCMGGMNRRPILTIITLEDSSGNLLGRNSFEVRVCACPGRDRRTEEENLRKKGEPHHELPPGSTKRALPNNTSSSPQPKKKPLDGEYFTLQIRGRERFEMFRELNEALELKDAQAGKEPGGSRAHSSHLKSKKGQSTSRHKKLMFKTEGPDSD
row,Compound,outcome
1,CC(=O)OC/C=C(/C)CCC=C(C)C,inactive
2,Oc1ccccc1Cc1ccccc1O,inactive
3,CCCSSCCC,inactive
4,CC(=O)OCC=C(C)C,inactive
5,CCOC(=O)C1=NOC(c2ccccc2)(c2ccccc2)C1,inactive
6,C=C(C)C1CC=C(C)C(OC(C)=O)C1 (stereo unspecified),inactive
7,COC(=O)c1ccccc1C,inactive
8,CCCCOC(=O)C(C)CC (stereo unspecified),inactive
9,C=CCCCCCCCCO,inactive
10,CCCC/C=C/C=C\C=O,inactive
11,CCOC(=O)c1ccc(C)cc1,inactive
12,C=CC(C)(O)CC/C=C(\C)CC (stereo unspecified),inactive
13,CCCCC1CCC(=O)O1 (stereo unspecified),inactive
14,C=C(C)C(=O)OCCCCCCCCCCCC,inactive
15,CC(C)(C)N,inactive
16,CCCCOCCOC(=O)COc1ccc(Cl)cc1Cl,inactive
17,COc1cc(C)ccc1O,inactive

# System: not listed separately
# Assay: TOX21_p53_BLA_p4_viability: Viability Assessment in the Tox21 HCT-116 p53 Agonism Beta-lactamase Assay, Phase 4 (AID 2283597);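 also: hits lower the luminescence signal meaning cytotoxicity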
# In short: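 Viability is taken as cellular ATP: after 16 h compound exposure of HCT116 cells and a 2 h room-temperature CCF4-AM substrate step, CellTiter-Glo reagent is added and luminescence is measured 30 min later.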
row,Compound,outcome
1,CC(=O)OC/C=C(/C)CCC=C(C)C,inactive
2,Oc1ccccc1Cc1ccccc1O,inactive
3,COCC(=O)O,inactive
4,CC(=O)OCCc1ccccc1,inactive
5,CC(Cl)COP(=O)(OCC(C)Cl)OCC(C)Cl (stereo unspecified),inactive
6,CC(=O)OCC=C(C)C,inactive
7,CCOC(=O)C1=NOC(c2ccccc2)(c2ccccc2)C1,inactive
8,CCCCOC(=O)C(C)CC (stereo unspecified),inactive
9,C=CCCCCCCCCO,inactive
10,CCCC/C=C/C=C\C=O,inactive
11,CCCCC(CC)COC(=O)/C=C/c1ccc(OC)cc1 (stereo unspecified),inactive
12,C=CC(C)(O)CC/C=C(\C)CC (stereo unspecified),inactive
13,CCCCC1CCC(=O)O1 (stereo unspecified),inactive
14,CCCC(CC)c1ccccc1 (stereo unspecified),inactive
15,Nc1ccc(C(=O)OCCCOC(=O)c2ccc(N)cc2)cc1,inactive
16,CC(C)CC(=O)OCc1ccccc1,inactive
17,CC(C)COC(=O)CC(C(=O)OCC(C)C)S(=O)(=O)O (stereo unspecified),inactive
18,C=C(C)C(=O)OCCCCCCCCCCCC,inactive
19,CCOC(=O)c1ccccc1C,inactive
20,CCCCCCOC(=O)CCCCC(=O)OCCCCCC,inactive
21,CC(C)(C)N,inactive
22,CCCCOCCOC(=O)COc1ccc(Cl)cc1Cl,inactive
23,CC1=CCC2CC1C2(C)C (stereo unspecified),inactive
24,COc1cc(C)ccc1O,inactive
25,C/C=C/C=C/CCCCCCCO,inactive
26,CC(C)CCCCCOC(=O)CS,inactive

# Target: Cellular tumor antigen p53 (Homo sapiens) (UniProt P04637)
# Assay: TOX21_p53_BLA_p5_ratio: Tox21 HCT-116 p53 Agonism Beta-lactamase Assay, Ratio, Phase 5 (AID 2283599)
# In short: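 Beta-lactamase reporter ratio (blue 460 nm over green 530 nm, 405 nm excitation) after 2 h CCF4-AM loading, in HCT-116 cells exposed 16 h at 37 C to compounds pinned at 217-fold dilution. Increases relative to DMSO baseline scored.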
row,Compound,outcome
1,CC(=O)OC/C=C(/C)CCC=C(C)C,inactive
2,CCCCCC(=O)OCC,inactive
3,CC(=O)OCCc1ccccc1,inactive
4,CC(Cl)COP(=O)(OCC(C)Cl)OCC(C)Cl (stereo unspecified),inactive
5,CC(=O)OCC=C(C)C,inactive
6,CCOC(=O)C1=NOC(c2ccccc2)(c2ccccc2)C1,inactive
7,NNS(=O)(=O)c1ccc(Oc2ccc(S(=O)(=O)NN)cc2)cc1,inactive
8,CCCCOC(=O)C(C)CC (stereo unspecified),inactive
9,C=CCCCCCCCCO,inactive
10,CCCC/C=C/C=C\C=O,inactive
11,C=CC(C)(O)CC/C=C(\C)CC (stereo unspecified),inactive
12,CCCCC1CCC(=O)O1 (stereo unspecified),inactive
13,Nc1ccc(C(=O)OCCCOC(=O)c2ccc(N)cc2)cc1,inactive
14,CC(C)CC(=O)OCc1ccccc1,inactive
15,CC(C)COC(=O)CC(C(=O)OCC(C)C)S(=O)(=O)O (stereo unspecified),inactive
16,C=C(C)C(=O)OCCCCCCCCCCCC,inactive
17,CCOC(=O)c1ccccc1C,inactive
18,CCCCOCCOC(=O)COc1ccc(Cl)cc1Cl,inactive
19,COc1cc(C)ccc1O,inactive
20,C/C=C/C=C/CCCCCCCO,inactive
21,CC(C)CCCCCOC(=O)CS,inactive

# System: not listed separately
# Assay: TOX21_p53_BLA_p5_viability: Viability Assessment in the Tox21 HCT-116 p53 Agonism Beta-lactamase Assay, Phase 5 (AID 2283600)
# In short: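 Viability is taken from cellular ATP content, measured by luciferase luminescence in the same wells after the beta-lactamase ratio read. Cells are seeded at 4000 per well and exposed to DMSO-dissolved compounds, diluted 217-fold, for 16 h.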
row,Compound,outcome
1,CCCCCCCCCCCC(C)=O,inactive
2,CC(=O)OC/C=C(/C)CCC=C(C)C,inactive
3,COCC(=O)O,inactive
4,CC(=O)OCCc1ccccc1,inactive
5,CC(=O)OCC=C(C)C,inactive
6,CCOC(=O)C1=NOC(c2ccccc2)(c2ccccc2)C1,inactive
7,COC(=O)c1ccccc1C,inactive
8,NNS(=O)(=O)c1ccc(Oc2ccc(S(=O)(=O)NN)cc2)cc1,inactive
9,CCCCOC(=O)C(C)CC (stereo unspecified),inactive
10,C=CCCCCCCCCO,inactive
11,CCCC/C=C/C=C\C=O,inactive
12,CCCCC(CC)COC(=O)/C=C/c1ccc(OC)cc1 (stereo unspecified),inactive
13,CCCCC1CCC(=O)O1 (stereo unspecified),inactive
14,Nc1ccc(C(=O)OCCCOC(=O)c2ccc(N)cc2)cc1,inactive
15,CC(C)CC(=O)OCc1ccccc1,inactive
16,C=C(C)C(=O)OCCCCCCCCCCCC,inactive
17,CCOC(=O)c1ccccc1C,inactive
18,CCCCOCCOC(=O)COc1ccc(Cl)cc1Cl,inactive
19,COc1cc(C)ccc1O,inactive
20,C/C=C/C=C/CCCCCCCO,inactive
21,O=C(O)CC(C(=O)O)S(=O)(=O)O (stereo unspecified),inactive
22,CC(C)CCCCCOC(=O)CS,inactive
